# ClpP mod: qHTS Assay for Activators of ClpP | ATP-dependent Clp protease proteolytic subunit (Bacillus subtilis (strain 168)), P80244 | Potency, µM (doses to about 57.5 µM), for the others: at the highest dose activity change, negative = active | hit rate 1.9% among 340,000 | AID 651965, 2013 | purified B. subtilis ClpP, FRET peptide cleavage, 20 min; active = well fitted falling curve with a large enough effect; inconclusive = small, poorly fitted or top-dose-only effect; inactive = no such curve, though single readings can be large or run the other way; also: potency is read from the fitted curve at half-maximal effect; the source files actives as falling curves though it sought activators and does not explain the sign; nearly all actives have a fitted effect of over 65% in size
#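 FRET quenching reversal measured ClpP activation: 10 microg/mL B. subtilis ClpP at pH 8 with the FRET-FV decapeptide, read at 430 nm after 320 nm excitation. The 20-min minus 0-min signal was scaled between DMSO/no-enzyme wells and ADEP (5.8 microM final).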
# Rango dissoc inh: inhibition of RanGTP-driven Rango-importin beta dissociation | AID 540253 | Potency, µM (doses to about 46.1 µM), inactives show top-dose activity change, negative = inhibition | hit rate 0.071% among 340,000 | Biochemical FRET Rango-importin beta, RanGTP-induced dissociation; also: potency is read from the fitted curve at half-maximal effect; % of control where 0% means no effect; nearly all actives have a fitted effect of over 45% in size
#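 Rango (0.1 uM)–importin beta (0.25 uM) complex; RanGTP-RCC1 trigger; 45 min RT; CFP/YFP FRET read.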
# MBNL1 CUG block: MBNL1-poly(CUG) RNA binding inhibition; Q9NR56; TR-FRET MBNL1-His/biotin-(CUG)12 binding, 665/545 ratio; Potency, µM (titrated, usually from 57.5 µM), inactives show top-dose activity change, negative = inhibition, most hits filed as inhibitors; hit rate 0.036% among 280,000; AID 2675; active = well fitted inhibition curve with a large enough effect in the signal ratio, with a control signal flat, not every such curve was filed as active; inconclusive = small, poorly fitted or top-dose-only effect, or effect the other way, or a change in a side signal; inactive = no such curve, though single readings can be large or run the other way; the % refers to the signal ratio; also: potency is read from the fitted curve at half-maximal effect; % is scaled to controls: 0 for no effect and ±100 for the full control effect
# Target sequence (Q9NR56 whole entry, looked up): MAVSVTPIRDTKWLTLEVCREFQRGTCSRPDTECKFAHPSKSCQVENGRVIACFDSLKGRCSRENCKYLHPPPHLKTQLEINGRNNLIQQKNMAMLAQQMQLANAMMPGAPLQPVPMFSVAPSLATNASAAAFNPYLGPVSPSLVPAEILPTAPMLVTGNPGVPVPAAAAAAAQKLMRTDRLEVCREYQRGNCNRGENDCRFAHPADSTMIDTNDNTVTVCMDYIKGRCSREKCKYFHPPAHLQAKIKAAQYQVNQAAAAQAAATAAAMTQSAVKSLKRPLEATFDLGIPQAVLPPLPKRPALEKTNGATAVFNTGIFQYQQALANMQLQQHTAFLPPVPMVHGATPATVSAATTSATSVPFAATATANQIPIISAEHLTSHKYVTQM
#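 Inhibition of protein-RNA binding appears as loss of TR-FRET between terbium anti-His antibody on MBNL1-His and streptavidin-XL665 on biotin-(CUG)12. Activity is normalized to buffer-only and uninhibited-complex controls.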
# CBFb RUNX1 block: CBF-beta/RUNX1 interaction disruption; Q01196+Q13951; AlphaScreen CBFb-His/RUNX1-biotin binding, biochemical; Potency, µM (series often up to 59.8 µM), for inactives: at the highest dose activity, negative = inhibition, usual class: inhibitors; 230,000 tested, under 10 active; AID 1477; active = well fitted curve in the direction sought with a large enough effect; inconclusive = small, poorly fitted or top-dose-only effect, or effect the other way, or another doubt; inactive = no such curve, though single readings can be large or run the other way; also: % of control where 0% means no effect
#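 Read-out: AlphaScreen. Format: His-CBF-beta with biotinylated RUNX1 (30 nM each) preincubated 20 min, compound 15 min, Ni-chelate plus streptavidin beads 90 min; room temperature throughout.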
# Rango-impB inh: Rango-importin beta binding inhibition. Q14974. Rango CFP/YFP FRET sensor + importin beta, 45 min. Potency, µM (highest dose often 92.2 µM), inactives show top-dose inhibition of complex formation. hit rate 0.031% among 340,000;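 also: potency is read from the fitted curve at half-maximal effect; 0% = DMSO wells and 100% = buffer wells lacking importin beta; nearly all actives have a fitted effect of over 15% in size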
#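 FRET biosensor Rango (snurportin 1 IBB between N-terminal EYFP and C-terminal Cerulean), 50 nM in PBS/1 mM DTT/0.02% Tween-20/0.1% BSA, preincubated 5 min RT with compound; 0.125 microM importin beta added, 45 min RT, CFP/YFP FRET ratio read.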
# Numbers without * were called inactive; u = inconclusive; x = not tested or not shown. This excerpt belongs to a sample that is enriched for hits. Unless noted, calls follow the shape of the full dose curve.
SMILES,ClpP mod,Rango dissoc inh,MBNL1 CUG block,CBFb RUNX1 block,Rango-impB inh
O=C(NCc1ccco1)c1ccccc1NS(=O)(=O)c1ccc2c(c1)OCCO2,32µM*,-15%,9%,-9%,4%
CC(=O)CCSc1nnc(-c2cccc(S(=O)(=O)N3CCOCC3)c2)o1,3%,-12%,x,x,-2%
CCOC(=O)c1nc2nc(-c3cccs3)cc(C(F)(F)F)n2n1,u,-2%,x,7%,3%
Clc1ccc(-c2nc(N3CCCCC3)nc3ccccc23)cc1,-6%,u,6%,17%,u
COc1ccc(CNC(=O)c2cc(C)nc3c2c(C)nn3-c2cccc(Cl)c2C)cc1,-25%,x,x,x,x
CC1(CCc2ccc3c(c2)OCO3)NC(=O)c2ccccc2N1 (stereo unspecified),28µM*,2%,u,6%,-2%
CN(C)c1ccc(/C=C/c2ccnc3c([N+](=O)[O-])cccc23)cc1,3%,x,x,x,x
Cc1cccc(NC(=O)Cn2c(=O)n(Cc3ccccc3)c(=O)c3oc4ccccc4c32)c1C,-30%,x,x,x,x
CC(C)Sc1nc(N)c2c3c(sc2n1)CN(C)CC3,28µM*,u,9%,2%,u
COc1ccc(Cn2c(=O)[nH]c3cc(C(=O)NCCCN4CCCC4)ccc3c2=O)cc1,-16%,-1%,0%,0%,3%
Cc1ccc(N=Nc2c(N)[nH]n3c(=O)cc(-c4ccccc4)nc23)cc1,28µM*,-4%,2%,-13%,-2%
COc1ccc(CN2C(=O)Cc3c2nc(N)c2c(N)nc(N4CCCCC4)c(C#N)c32)cc1,x,x,15%,-12%,x
COc1cc(C(=O)NCCc2sc(-c3ccc(C)cc3)nc2C)cc(OC)c1OC,4%,x,x,x,x
O=C(CNC(=S)NC(=O)c1ccc(Br)o1)c1ccccc1,1%,-17%,13%,7%,0%
COc1cccc(-c2cc(C(F)(F)F)nc(NCc3ccc(F)cc3)n2)c1,28µM*,x,x,x,x
CC(C)(C)CC(=O)Nc1ccc(-c2nnc3n2CCCCC3)cc1,-1%,-16%,-8%,x,-3%
COc1ccc(CCNC(=O)c2[nH]c(C)c(C(C)=O)c2C)cc1,35µM*,5%,0%,3%,-1%
COc1ccc(-c2sc3ccc(OC)cc3c2-c2ccc(O)cc2)cc1,28µM*,3%,x,x,1%
CCc1cc(=O)oc2cc(C)cc(OCc3nn[nH]n3)c12,u,-17%,1%,2%,-2%
CCc1ccc(S(=O)(=O)Nc2cccc(-c3ccc(N4CCOCC4)nn3)c2)cc1,-1%,x,x,x,x
Cc1nc(NC2CCCCC2)c2nc(-c3ccccc3)n(CCN3CCCC3)c2n1,x,x,x,1%,x
Cc1ccccc1NC(=O)c1c(C)[nH]c(=S)c(C#N)c1-c1ccco1,14µM*,5%,32%,-13%,0%
C=CC(=O)N1C/C(=C/c2ccccc2)C(=O)/C(=C\c2ccccc2)C1,32µM*,-9%,x,x,-4%
CCOc1ccc(-n2c(C)nc3cc(C(=O)NCCCN4CCOCC4)ccc32)cc1,32µM*,3%,-6%,3%,-2%
O=C(Cc1ccccc1)Nc1cccc(-c2nnc(-c3ccco3)o2)c1,25µM*,-1%,-6%,-1%,3%
SMILES,ClpP mod,Rango dissoc inh,MBNL1 CUG block,CBFb RUNX1 block,Rango-impB inh
Cc1cc(=O)oc2cc(OCc3ccccc3)ccc12,-3%,-10%,4%,x,-2%
CCOC(=O)Cn1nc(-c2ccccc2)c2cnc3ccc(OCC)cc3c21,4%,x,x,x,x
CCN1CCN(C(=O)Cn2c(-c3cccs3)cc3cc(Cl)ccc32)CC1,32µM*,x,x,x,x
O=C(Nc1ccc(F)cc1)C1CCN(c2nc3ccccc3nc2C(F)(F)F)CC1,9%,x,x,x,x
CCCCNC(=O)CCn1c(=O)c2ccccc2n(Cc2ccccc2C#N)c1=O,-21%,x,x,x,x
CCCNC(=O)CN1C(=O)c2c(c3ccccc3n2C)C1c1ccc(OC)cc1 (stereo unspecified),28µM*,x,x,x,x
O=C(CSc1nc2c(c(=O)[nH]1)CN(Cc1ccc3c(c1)OCO3)CC2)Nc1ccc(F)cc1,2%,x,x,x,x
CC(=O)c1cccc(NC(=S)NC(=O)c2cccc(C)c2)c1,16µM*,15%,x,-3%,6%
COc1ccc(C(=O)Nc2scc(-c3ccc(Cl)cc3Cl)c2C(N)=O)cc1,28µM*,-3%,42%,1%,-3%
Cc1ccc(C(C)NC(=O)CSc2ccc(S(=O)(=O)N3CCOCC3)cn2)cc1C (stereo unspecified),25µM*,4%,x,x,0%

# Assay outcomes: PubChem BioAssay, National Center for Advancing Translational Sciences (NCATS)
